Measurements reported in PubChem BioAssay.

Tested on: not listed separately
Experiment: binders of probe aFGF10 on microarray, primary screen, stem cell growth factor project, biochemical, small-molecule microarray, fluorescence 635/667 (AID 1071);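 also: score merges 667 nm spot intensity and signal to noise from triplicate slides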
Conditions: higher = more signal

Compound	composite z-score
COCCOC(=O)N1C(=O)[C@@]2(c3cc(C#Cc4ccc(OC)cc4)ccc31)[C@H](C(=O)N1CCc3cc(OC)c(OC)cc3C1)[C@H]1C(=O)O[C@H](c3ccccc3)[C@H](c3ccccc3)N1[C@@H]2c1ccc(O)cc1	0.64
CC(C)CNC(=O)[C@@]1(C)c2ccccc2C(=O)N(Cc2ccccc2)[C@H]1c1ccc(CO)cc1	-1.42
COc1ccccc1CN1C(=O)c2ccccc2[C@](Cc2ccccc2I)(C(=O)NCCN2CCOCC2)[C@@H]1c1ccc(CO)cc1	0.479
CCCCCCC#C[Si](O[C@H](c1ccccc1)c1cn(Cc2cccc(Cl)c2)nn1)(C(C)C)C(C)C	0.238
COc1ccc([Si](C)(C)[C@@H]2[C@@H](CCO)O[C@]3(C(=O)N(Cc4ccccc4)c4ccc(N5CCCCC5=O)cc43)[C@H]2C)cc1	0.711
COC(=O)[C@@]1(Cc2ccc(F)cc2)[C@@H]2[C@@H](CC(=O)[C@H]2CC(=O)C(=O)N2CCCC2)CN1C(=O)c1ccccc1	0.56
COCCOC(=O)N1C(=O)[C@@]2(c3cc(C#CCCO)ccc31)[C@H](c1ccc(OCCO)cc1)N1[C@H](c3ccccc3)[C@H](c3ccccc3)OC(=O)[C@H]1[C@@H]2C(=O)N1CCc2cc(OC)c(OC)cc2C1	0.375
C=CC[C@]1(C(=O)NCC(O)CO)N=C(c2ccc(OCCCO)cc2)O[C@H]1c1ccccc1N=[N+]=[N-] (stereo partly drawn)	0.154
O=C(O)[C@]1(CCS(=O)(=O)c2ccccc2)N=C(c2ccc(OCCCO)cc2)O[C@@H]1c1ccccc1	-0.0267
[N-]=[N+]=NCc1ccccc1C[C@]1(C(=O)NCCN2CCOCC2)COC(c2ccc(OCCCO)cc2)=N1	0.121
CC(C)C[C@@H]1NC(=O)[C@@H]2C[C@H](C(=O)NCc3ccc(F)cc3)[C@H](c3ccc(O)cc3)N2C1=O	0.0187
C=CCNC(=O)[C@H]1[C@@H]2C(=O)O[C@@H](c3ccccc3)[C@@H](c3ccccc3)N2[C@@H](c2ccc(O)cc2)[C@]12C(=O)N(C(=O)OCCOC)c1ccc(C#CC3(O)CCCCCC3)cc12	0.875
COCCOC(=O)N1C(=O)[C@@]2(c3cc(C#CCC(C(=O)OC)C(=O)OC)ccc31)[C@H](C(=O)N1CCCCCCC1)[C@H]1C(=O)O[C@H](c3ccccc3)[C@H](c3ccccc3)N1[C@@H]2c1ccc(O)cc1	0.344
O=[N+]([O-])c1ccc(C[n+]2ccc(-c3ccc(CO)cc3)cc2)o1	0.165
CN1C(=O)C2C=CC(C(O)COCc3ccccc3)N(Nc3ccccc3)C2C1=O (stereo not drawn)	0.389
COC(=O)[C@@]1(Cc2ccc(OC)cc2)[C@H]2c3cc(C(=O)N4CCCC4)n(CCc4ccc(O)c(OC)c4)c3C[C@H]2CN1C(=O)c1ccccc1	0.252
C=C(CCCC)/C(=C/C[C@H](OC(=O)c1ccncc1)c1ccc(CO)o1)c1cc(C(=O)OC)ccc1OC	0.418
C[C@@H]1ON(c2ccccc2)[C@H](c2ccccc2)[C@H]1C(=O)N1C(=O)OC[C@H]1Cc1ccccc1	0.464

Target: Neurogenic locus notch homolog protein 2 (Homo sapiens) (UniProt Q04721)
Sequence (Q04721 whole entry, looked up): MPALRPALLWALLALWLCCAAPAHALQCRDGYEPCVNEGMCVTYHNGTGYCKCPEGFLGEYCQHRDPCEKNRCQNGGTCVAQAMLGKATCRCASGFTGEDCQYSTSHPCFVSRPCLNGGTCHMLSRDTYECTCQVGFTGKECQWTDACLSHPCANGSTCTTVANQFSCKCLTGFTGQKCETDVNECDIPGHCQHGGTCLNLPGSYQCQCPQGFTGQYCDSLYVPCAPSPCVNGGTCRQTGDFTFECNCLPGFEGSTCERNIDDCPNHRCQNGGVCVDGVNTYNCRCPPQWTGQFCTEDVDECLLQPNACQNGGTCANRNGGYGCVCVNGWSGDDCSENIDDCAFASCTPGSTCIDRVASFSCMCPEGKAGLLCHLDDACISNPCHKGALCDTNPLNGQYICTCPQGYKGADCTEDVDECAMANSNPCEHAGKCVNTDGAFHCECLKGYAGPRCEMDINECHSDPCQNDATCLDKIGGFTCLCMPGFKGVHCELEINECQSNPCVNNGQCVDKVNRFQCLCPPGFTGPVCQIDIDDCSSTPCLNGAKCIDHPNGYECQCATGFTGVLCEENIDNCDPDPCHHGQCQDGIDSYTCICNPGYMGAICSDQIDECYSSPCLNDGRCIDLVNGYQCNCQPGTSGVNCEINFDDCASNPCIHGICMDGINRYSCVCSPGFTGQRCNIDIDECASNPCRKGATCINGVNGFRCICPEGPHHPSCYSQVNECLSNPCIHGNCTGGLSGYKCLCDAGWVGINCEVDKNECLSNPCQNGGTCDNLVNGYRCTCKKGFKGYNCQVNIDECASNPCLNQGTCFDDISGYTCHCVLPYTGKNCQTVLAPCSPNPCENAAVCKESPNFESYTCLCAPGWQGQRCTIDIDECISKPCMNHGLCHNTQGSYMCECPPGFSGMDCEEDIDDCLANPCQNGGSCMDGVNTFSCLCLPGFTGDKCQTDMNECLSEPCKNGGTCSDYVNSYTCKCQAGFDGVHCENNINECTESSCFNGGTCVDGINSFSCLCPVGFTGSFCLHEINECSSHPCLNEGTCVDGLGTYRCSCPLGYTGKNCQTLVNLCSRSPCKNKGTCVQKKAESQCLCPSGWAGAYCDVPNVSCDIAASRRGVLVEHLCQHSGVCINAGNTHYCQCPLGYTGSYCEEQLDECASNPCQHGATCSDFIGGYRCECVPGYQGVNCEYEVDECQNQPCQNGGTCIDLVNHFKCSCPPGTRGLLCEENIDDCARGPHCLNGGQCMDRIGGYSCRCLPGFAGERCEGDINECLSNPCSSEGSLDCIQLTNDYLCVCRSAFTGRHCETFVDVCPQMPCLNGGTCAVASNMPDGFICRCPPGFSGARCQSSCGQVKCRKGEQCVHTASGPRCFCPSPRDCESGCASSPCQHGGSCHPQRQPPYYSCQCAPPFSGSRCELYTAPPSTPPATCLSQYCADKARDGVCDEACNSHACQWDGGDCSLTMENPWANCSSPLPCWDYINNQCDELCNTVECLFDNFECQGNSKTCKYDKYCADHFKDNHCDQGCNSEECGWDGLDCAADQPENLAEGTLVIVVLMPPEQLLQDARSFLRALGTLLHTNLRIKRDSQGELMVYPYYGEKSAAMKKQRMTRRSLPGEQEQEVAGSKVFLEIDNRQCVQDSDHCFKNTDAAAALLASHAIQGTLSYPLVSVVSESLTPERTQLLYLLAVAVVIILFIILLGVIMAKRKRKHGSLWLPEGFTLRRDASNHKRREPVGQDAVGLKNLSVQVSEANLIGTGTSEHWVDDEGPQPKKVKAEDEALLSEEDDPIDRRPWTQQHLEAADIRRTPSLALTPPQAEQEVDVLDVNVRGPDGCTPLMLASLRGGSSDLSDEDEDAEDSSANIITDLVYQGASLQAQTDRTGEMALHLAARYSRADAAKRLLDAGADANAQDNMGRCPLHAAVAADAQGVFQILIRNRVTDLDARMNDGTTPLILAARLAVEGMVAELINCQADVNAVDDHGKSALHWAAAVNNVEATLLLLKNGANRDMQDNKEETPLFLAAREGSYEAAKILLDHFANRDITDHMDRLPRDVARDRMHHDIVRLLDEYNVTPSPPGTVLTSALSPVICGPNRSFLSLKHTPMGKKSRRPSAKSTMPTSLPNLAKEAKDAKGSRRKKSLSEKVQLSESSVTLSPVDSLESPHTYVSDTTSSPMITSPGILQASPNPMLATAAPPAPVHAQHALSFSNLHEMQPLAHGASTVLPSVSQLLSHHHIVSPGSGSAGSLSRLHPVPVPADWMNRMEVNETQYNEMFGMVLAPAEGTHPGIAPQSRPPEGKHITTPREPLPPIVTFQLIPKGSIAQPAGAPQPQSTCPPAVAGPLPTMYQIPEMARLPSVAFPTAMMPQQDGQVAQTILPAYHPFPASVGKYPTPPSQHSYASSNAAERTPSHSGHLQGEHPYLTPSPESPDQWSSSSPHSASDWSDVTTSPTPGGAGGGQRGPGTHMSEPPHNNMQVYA
Experiment: Notch2 binders on small-molecule microarrays, primary screen, biochemical, small-molecule microarray, 635 nm fluorescence, stem cell growth factors (AID 1073)
Conditions: Notch2 binding, higher = more signal

Compound	composite z-score
COC(=O)c1ccc(OC)c(/C=C\CC(CCc2ccccc2)OC(C)=O)c1 (stereo not drawn)	-0.394
C[N+](C)(C)CCCC[C@@H]1NC(=O)[C@H]2C[C@@H](C(=O)NCCCCCCN)[C@@H](c3cccc(OCCO)c3)N2C1=O	0.791
C/C=C/[C@@H](CCn1cc([C@H](O)c2ccccc2)nn1)[Si](C)(C)c1ccc(OC)cc1	-1.5
CCCCCCCCCCC(O)C1C=CC2C(=O)NC(=O)C2N1Nc1ccccn1 (stereo not drawn)	0.439
COC(=O)[C@@]1(Cc2ccc(F)cc2)[C@H]2c3cc(C(=O)N(C)C)n(CCSCCO)c3C[C@H]2CN1C(=O)c1ccccc1	1.36
CC1CC/C=C\[C@H]2OC34C=CCN(Cc5ccccc5)C(=O)[C@H]3N(CCO)C(=O)[C@@H]4C2C(=O)O1 (stereo partly drawn)	-0.821
C=C(COC)C(=O)CC[C@H](OC(=O)c1ccccc1-c1ccccc1C(=O)O)c1ccc(OCCO)cc1	-0.0342
C=CCC(OC(C)=O)[C@@H]1[C@@H](N(Cc2cc3ccccc3o2)C(=O)Cc2ccc(OC)cc2)c2cc(OCCCO)ccc2N1C(=O)c1ccc(-c2ccccc2)cc1 (stereo partly drawn)	-0.4
CC1CC/C=C\[C@H]2OC34C=CCN(c5ccc(Cl)cc5)C(=O)[C@H]3N(C(CO)C(C)C)C(=O)[C@]4(C)C2C(=O)O1 (stereo partly drawn)	-0.594
O=C1O[C@@H](c2ccccc2)[C@@H](c2ccccc2)N2[C@@H](c3ccc(O)cc3)[C@]3(C(=O)Nc4ccc(C#CC5(O)CCCCCC5)cc43)[C@@H](C(=O)N3CCN(c4ncccn4)CC3)[C@H]12	0.609
CC[C@@H]1[C@@H]2C3C(=O)N(CC)C(=O)C3CC(=O)[C@@H]2[C@H](c2ccc(C)cc2)N1S(=O)(=O)c1ccc(C)cc1 (stereo partly drawn)	1.56
COCCOC(=O)N1C(=O)[C@@]2(c3cc(C#CCCO)ccc31)[C@H](C(=O)NC[C@H](O)c1ccccc1)[C@H]1C(=O)O[C@H](c3ccccc3)[C@H](c3ccccc3)N1[C@@H]2c1ccccc1OCCO	1.48
C=CCOC(=O)[C@@H]1[C@H]2C(=O)O[C@H](c3ccccc3)[C@H](c3ccccc3)N2[C@H](c2ccc(OCCOC(=O)[C@@H]3C[C@@H]4C(=O)N[C@@H](CCCCNC(C)=O)C(=O)N4[C@@H]3c3ccc(O)cc3)cc2)[C@@]12C(=O)Nc1ccc(I)cc12	0.971
CC(C)CCC[C@@H](C)[C@H]1CC[C@@]2(C)C3=C(CC[C@]12C)[C@@]1(C)CC[C@H](OC(=O)c2ccc(N)cc2)C(C)(C)C1CC3 (stereo partly drawn)	0.558
CCCN1C(=O)[C@@H]2Cc3c([nH]c4ccccc34)[C@@H](c3cccc(O)c3)N2C1=O	0.59
C=CCN1C(=O)[C@@]2(O[C@@H](CCn3cc([C@H](O)c4ccccc4)nn3)[C@H]([Si](C)(C)c3ccc(OC)cc3)[C@H]2C)c2cc(NC(=O)c3ccc(OC)cc3)ccc21	0.147
COc1ccc([Si](C)(C)[C@@H]2[C@@H](CC(=O)N(CCO)Cc3ccccc3)O[C@]3(C(=O)N(Cc4ccc(N5CCOC5=O)cc4)c4ccccc43)[C@H]2C)cc1	0.294
COCCOC(=O)N1C(=O)[C@@]2(c3cc(C#Cc4ccc(OC)cc4)ccc31)[C@H](C(=O)N1CCc3cc(OC)c(OC)cc3C1)[C@H]1C(=O)O[C@H](c3ccccc3)[C@H](c3ccccc3)N1[C@@H]2c1ccc(O)cc1	1.47

Compound	composite z-score
CC(C)CNC(=O)[C@@]1(C)c2ccccc2C(=O)N(Cc2ccccc2)[C@H]1c1ccc(CO)cc1	-0.762
COc1ccccc1CN1C(=O)c2ccccc2[C@](Cc2ccccc2I)(C(=O)NCCN2CCOCC2)[C@@H]1c1ccc(CO)cc1	1.37
CCCCCCC#C[Si](O[C@H](c1ccccc1)c1cn(Cc2cccc(Cl)c2)nn1)(C(C)C)C(C)C	0.631
COc1ccc([Si](C)(C)[C@@H]2[C@@H](CCO)O[C@]3(C(=O)N(Cc4ccccc4)c4ccc(N5CCCCC5=O)cc43)[C@H]2C)cc1	1.06
COC(=O)[C@@]1(Cc2ccc(F)cc2)[C@@H]2[C@@H](CC(=O)[C@H]2CC(=O)C(=O)N2CCCC2)CN1C(=O)c1ccccc1	1.71
COCCOC(=O)N1C(=O)[C@@]2(c3cc(C#CCCO)ccc31)[C@H](c1ccc(OCCO)cc1)N1[C@H](c3ccccc3)[C@H](c3ccccc3)OC(=O)[C@H]1[C@@H]2C(=O)N1CCc2cc(OC)c(OC)cc2C1	0.921
C=CC[C@]1(C(=O)NCC(O)CO)N=C(c2ccc(OCCCO)cc2)O[C@H]1c1ccccc1N=[N+]=[N-] (stereo partly drawn)	0.323
O=C(O)[C@]1(CCS(=O)(=O)c2ccccc2)N=C(c2ccc(OCCCO)cc2)O[C@@H]1c1ccccc1	0.506
[N-]=[N+]=NCc1ccccc1C[C@]1(C(=O)NCCN2CCOCC2)COC(c2ccc(OCCCO)cc2)=N1	0.973
CC(C)C[C@@H]1NC(=O)[C@@H]2C[C@H](C(=O)NCc3ccc(F)cc3)[C@H](c3ccc(O)cc3)N2C1=O	0.245
C=CCNC(=O)[C@H]1[C@@H]2C(=O)O[C@@H](c3ccccc3)[C@@H](c3ccccc3)N2[C@@H](c2ccc(O)cc2)[C@]12C(=O)N(C(=O)OCCOC)c1ccc(C#CC3(O)CCCCCC3)cc12	0.793
COCCOC(=O)N1C(=O)[C@@]2(c3cc(C#CCC(C(=O)OC)C(=O)OC)ccc31)[C@H](C(=O)N1CCCCCCC1)[C@H]1C(=O)O[C@H](c3ccccc3)[C@H](c3ccccc3)N1[C@@H]2c1ccc(O)cc1	1.26
O=[N+]([O-])c1ccc(C[n+]2ccc(-c3ccc(CO)cc3)cc2)o1	1.29
CN1C(=O)C2C=CC(C(O)COCc3ccccc3)N(Nc3ccccc3)C2C1=O (stereo not drawn)	1.33
COC(=O)[C@@]1(Cc2ccc(OC)cc2)[C@H]2c3cc(C(=O)N4CCCC4)n(CCc4ccc(O)c(OC)c4)c3C[C@H]2CN1C(=O)c1ccccc1	1.56
C=C(CCCC)/C(=C/C[C@H](OC(=O)c1ccncc1)c1ccc(CO)o1)c1cc(C(=O)OC)ccc1OC	0.822
C[C@@H]1ON(c2ccccc2)[C@H](c2ccccc2)[C@H]1C(=O)N1C(=O)OC[C@H]1Cc1ccccc1	0.844
